Common to all, as to assay: PBM binding z-score (relative to random genomic background probes); higher = stronger binding; sequences stand for … in GC…GCGATTGACAGCGTAGAATGAAGG
The subject of experiment [1] is FXR:RXRa (NR concentration 270 nM, RXRa partner concentration 90 nM). The method, boiled down: (§1)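 Scanned fluorescence from custom Agilent 4×180K protein-binding microarrays was regression-normalized. Binding z-scores use random background probes as reference. Ligand-free nuclear receptor dimers were incubated on the arrays for 1 h and detected with antibodies against each partner (one per run).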

The test system of experiment [2] is LXRa:RXRa (NR concentration 270 nM, RXRa partner concentration 90 nM). The method, boiled down: as §1
The subject of experiment [3] is LXRa homodimer (NR concentration 270 nM). The essentials: as §1
Experiment [4] relates to PPARg:RXRa 270nM:90nM, anti-RXR (NR concentration 270 nM, RXRa partner concentration 90 nM). The essentials: as §1
For experiment [5], the system named is PPARg:RXRa 30nM:10nM, anti-RXR (NR concentration 30 nM, RXRa partner concentration 10 nM). The method, boiled down:
as §1

The test system of experiment [6] is PPARg:RXRa 90nM:30nM, anti-RXR (NR concentration 90 nM, RXRa partner concentration 30 nM). The essentials:
as §1

The test system of experiment [7] is PPARg:RXRa DBDmut IVT, anti-RXR (DBD mutation: RXRa K156A/R161A, NR concentration 270 nM, RXRa partner concentration 90 nM). The essentials:
as §1

In experiment [8] the test system is PPARg:RXRa IVT, anti-PPARg (NR concentration 270 nM, RXRa partner concentration 90 nM). The method, boiled down:
as §1

The test system of experiment [9] is PPARg homodimer (NR concentration 180 nM). The method, boiled down: as §1
Experiment [10] has as its system PXR homodimer (NR concentration 270 nM). The essentials:
as §1

In experiment [11] the test system is RARa homodimer (NR concentration 270 nM). The method, boiled down: as §1
The test system of experiment [12] is RARb:RXRa (NR concentration 270 nM, RXRa partner concentration 90 nM). The essentials:
as §1

Experiment [13] deals with RARb homodimer (NR concentration 270 nM). The essentials: as §1
The test system of experiment [14] is LXRb homodimer (NR concentration 270 nM). The method, boiled down: as §1
Experiment [15] has as its system PPARg DBDmut:RXRa IVT, anti-PPARg (DBD mutation: PPARg1 K132A/R137A, NR concentration 270 nM, RXRa partner concentration 90 nM). The essentials: as §1
Experiment [16] has as its system PPARg DBDmut IVT, anti-PPARg (DBD mutation: PPARg1 K132A/R137A, NR concentration 270 nM). The method, boiled down:
as §1

The test system of experiment [17] is PPARa:RXRa (NR concentration 270 nM, RXRa partner concentration 90 nM). The method, boiled down: as §1
Experiment [18] concerns PPARg:RXRa (NR concentration 180 nM, RXRa partner concentration 90 nM). The essentials: as §1
Experiment [19] concerns RARa:RXR (NR concentration 270 nM, RXRa partner concentration 90 nM). The essentials: as §1
The test system of experiment [20] is PXR:RXRa (NR concentration 270 nM, RXRa partner concentration 90 nM). The essentials:
as §1

For CTATGTAGGTCAAGGGGGTCATTCAGTTTGAAAG, the PBM binding z-score turned out to be 7.19 in experiment [1]; 5.9 in experiment [2]; 4.49 in experiment [3]; 9.27 in experiment [4]; 8.54 in [5]; 10.3 in [6]. The PBM binding z-score in experiment [7] is 8.6; in [8] it was 9.07; in [9], 5.3; in experiment [10], 13.1; in experiment [11], 2.29; in experiment [12], 5.06. Also, in [13], the PBM binding z-score came to 4.85.
On to ATATGTAGGTCAAGGGTCATTCAGGTTGGTTCGC, for which the PBM binding z-score came out at 7.27 in experiment [1]; 6.25 in experiment [2]; 5.58 in experiment [3]; 2.07 in experiment [14]; 10.5 in [4]; 11.7 in experiment [5]. Also, the PBM binding z-score in experiment [6] was 11.7; in [7] it was 8.58; in experiment [8], 9.34; in experiment [15], 5.02; in experiment [16], 3.68; in [9], 4.44. The PBM binding z-score was found to be 2.53 in experiment [10], 1.72 in [11], 5.35 in [12] and 5.1 in experiment [13].
ACTTACGGGTCAACGAGGTCATAGCACGCGTATA: the PBM binding z-score in [1] was 7.21; in experiment [2] it was 6.34; in experiment [3], 3.72; in [14] it was 1.13; in experiment [17], 6.12; in [18], 6.76. Further, the PBM binding z-score came to 6.81 in experiment [4]; 3.78 in experiment [5]; 5.73 in experiment [6]; 4.12 in experiment [7]; 5.29 in experiment [8]; 2.33 in experiment [15]. The PBM binding z-score in experiment [16] worked out at 3.32; in experiment [9], 4.63; in experiment [10] it was 11.6; in experiment [19] it was 7.02; in experiment [11], 2.3; in experiment [12] it was 4.82. In addition, in [13], the PBM binding z-score is 5.04.
Take CACACTAGGTCACAGAGGTCAAAGTCCGTGCGTA: the PBM binding z-score in [1] turned out to be 7.16; in [3] it was 8.63; in experiment [14], 2.87; in [17], 6.51; in experiment [18], 9.53; in experiment [4] it was 7.9. The PBM binding z-score was 5.64 in experiment [5]; 7.43 in experiment [6]; 7.79 in [7]; 8.44 in experiment [8]; 0.528 in [15]; 2.16 in [16]. Moreover, the PBM binding z-score in experiment [9] came out at 4.86; in [20], 6.73; in [10], 12; in [19], 7.59; in experiment [11] it was 3.69; in experiment [12] it was 5.36. The sequence also had a PBM binding z-score in experiment [13] of 5.86.
With CTCGAAAGGTCGTGCTCAGATGAGTATACCAAAC, the PBM binding z-score in experiment [1] was 5.4; in experiment [3] it was 0.0537; in experiment [14], 0.486; in [17], 4.71; in experiment [18], 2.71; in experiment [4], 3.42. The PBM binding z-score in experiment [5] worked out at 0.769; in experiment [6] it was 2.09; in experiment [7], 0.422; in [8], 1.25; in [15], 0.625; in [16] it was 1.37. Further, the PBM binding z-score in experiment [9] is 1.3; in experiment [20] it was 2.96; in [10], 0.152; in [11], 0.441; in experiment [12] it was 3.79; in [13] it was 2.15.
With TCTAGTTGGTCTAAGGTCACACACTCGAAATGCG, the PBM binding z-score is 4.14 in experiment [1]; 2.63 in experiment [3]; 1.6 in experiment [14]; 4.7 in [17]; 5.15 in experiment [18]; 6.51 in experiment [4]. For the same sequence, the PBM binding z-score in experiment [5] stood at 5.71; in experiment [6], 6.57; in experiment [7], 2.2; in experiment [8], 3.51; in experiment [15], 1.67; in experiment [16], 1.64. Besides, the PBM binding z-score was determined as 4.05 in experiment [9]; 4.79 in experiment [20]; 2.22 in experiment [10]; 5.04 in experiment [19]; 2.5 in experiment [11]; 3.76 in experiment [12]. Moreover, in experiment [13], the PBM binding z-score amounted to 4.29.
For ATCGAAAGGTCTAAGGTGAGTATACCCACCCGAA, the PBM binding z-score was 0.614 in experiment [1]; -0.103 in experiment [3]; -0.0723 in [14]; 1.52 in [17]; 1.52 in experiment [18]; 2.08 in [4]. Moreover, the PBM binding z-score in experiment [5] is 0.802; in experiment [6], 1.56; in experiment [7], -0.401; in experiment [8], 1.2; in [15], 0.696; in experiment [16] it was 0.446. Also, the PBM binding z-score in experiment [9] came out at 0.384; in experiment [20], 0.515; in experiment [10] it was 0.247; in experiment [19] it was 1.35; in experiment [11], 0.59; in experiment [12], 1.53. Also, in experiment [13], the PBM binding z-score worked out at 1.08.
For CAAAATAGGTCACCGGAAGGTCAAAGTCCGCATG, the PBM binding z-score worked out at 7.48 in [1]; 5.46 in experiment [3]; 1.73 in experiment [14]; 6.51 in experiment [17]; 9.14 in experiment [18]; 7.64 in experiment [4]. For the same sequence, the PBM binding z-score in [5] turned out to be 6.2; in experiment [6] it was 7.69; in experiment [7], 7.95; in [8], 8.01; in [15], 1.87; in experiment [16], 1.44. The PBM binding z-score in experiment [9] was 8.87; in [20], 6.56; in experiment [10], 1.96; in experiment [19], 8.2; in [11] it was 4.27; in [13], 5.89.

(Values after the supplement of paper PMC6555819.)
